# Experimental data as given in the supplement of paper PMC8975748.
# Structures can show the parent of a compound that is named as a salt.
# Test system: Saccharomyces cerevisiae BY4741 SeMeCo community
# Test: z-score of subpopulation abundance vs DMSO median, subpopulation auxotrophic for HLU; higher = larger share of this subpopulation than in DMSO controls
# Settings: 10 µM; 24 h; SM minimal medium; subpopulation (auxotrophy): HLU
# How it was run: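 Scoring was based on each subpopulation's abundance, expressed as a z-score against the vehicle-well median. A Saccharomyces cerevisiae BY4741 community with four plasmids, each restoring one auxotrophy and encoding a distinct fluorescent protein, was pre-grown overnight to OD600 1.0, diluted to 0.3, and added at 70 µl to 384-well plates acoustically predosed with library drugs (10 µM final). It then grew 24 h in minimal SM medium before paraformaldehyde fixation and automated confocal microscopy, with single-auxotroph fluorescent strains setting thresholds and autofluorescence correction.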
row,SMILES,z-score of subpopulation abundance
1,CN[C@@H]1[C@H](O[C@H]2[C@H](O[C@H]3[C@H](O)[C@@H](O)[C@H](NC(=N)N)[C@@H](O)[C@@H]3NC(=N)N)O[C@@H](C)[C@]2(O)CO)O[C@@H](CO)[C@H](O)[C@H]1O [Dihydrostreptomycin sulfate],-1
2,C=CCc1ccc(O)c(-c2ccc(O)c(CC=C)c2)c1 [Honokiol],-1.04
3,COCCCN1CCC(NC(=O)c2cc(Cl)c(N)c3c2OCC3)CC1 [Prucalopride],-0.6
4,COCC(=O)Nc1cc(Sc2ccccc2)ccc1N=C(NC(=O)OC)NC(=O)OC [Febantel],-0.05
5,Cc1ccsc1/C=C/C1=NCCCN1C [Morantel tartrate],-0.25
6,CCn1cc(C(=O)O)c(=O)c2cc(F)c(N3CCNCC3)cc21 [Norfloxacin],-0.16
7,CC[C@H]1OC(=O)C[C@@H](O)[C@H](C)[C@@H](O[C@@H]2O[C@H](C)[C@@H](O[C@H]3C[C@@](C)(O)[C@@H](O)[C@H](C)O3)[C@H](N(C)C)[C@H]2O)[C@@H](CC=O)C[C@@H](C)C(=O)/C=C/C(C)=C/[C@@H]1CO[C@@H]1O[C@H](C)[C@@H](O)[C@@H](OC)[C@H]1OC [Tylosin],0.34
8,COC(=O)C1=C(C)NC(C)=C(C(=O)OC2CCCN(Cc3ccccc3)C2)C1c1cccc([N+](=O)[O-])c1 (stereo not given) [Benidipine HCl],0.26
9,CC1=C[C@H]2C(=O)O[C@H]3C[C@@H](C/C=C(\C)C[C@@H](C)/C=C/C=C4\CO[C@H](/C1=N\O)[C@@]42O)O[C@@]1(CC[C@H](C)[C@@H](C)O1)C3.CC[C@H]1O[C@]2(CC[C@@H]1C)C[C@@H]1C[C@@H](C/C=C(\C)C[C@@H](C)/C=C/C=C3\CO[C@@H]4/C(=N\O)C(C)=C[C@@H](C(=O)O1)[C@]34O)O2 [Milbemycin Oxime],-0.11
10,CC1=Nc2ccc(Cl)cc2S(=O)(=O)N1 [Diazoxide],-0.88
11,O=C(O)c1cc(O)c2c(c1)[C@H]([C@H]1c3cc(C(=O)O)cc(O)c3C(=O)c3c(O[C@@H]4O[C@H](CO)[C@@H](O)[C@H](O)[C@H]4O)cccc31)c1cccc(O[C@@H]3O[C@H](CO)[C@@H](O)[C@H](O)[C@H]3O)c1C2=O [Sennoside A],-0.71
12,Oc1ccc([C@H]2COc3cc(O)ccc3C2)cc1 [Equol],0
13,COc1ccc2cc(CCC(C)=O)ccc2c1 [Nabumetone],-0.94
14,CO/N=C(\C(=O)N[C@@H]1C(=O)N2C(C(=O)O)=C(CSc3nc(=O)c(O)nn3C)CS[C@H]12)c1csc(N)n1 [Ceftriaxone Sodium Trihydrate],2.14
15,CO/N=C(\C(=O)N[C@@H]1C(=O)N2C(C(=O)OC(C)OC(C)=O)=C(COC(N)=O)CS[C@H]12)c1ccco1 (stereo not given in full) [Cefuroxime axetil],-0.22
16,CNCCCN1c2ccccc2CCc2ccccc21 [Desipramine Hydrochloride],-0.62
17,CCCCCOc1ccccc1/C(=C\SC)n1ccnc1 [Neticonazole Hydrochloride],2.52
18,CC(C(=O)O)c1ccc2c(c1)[nH]c1ccc(Cl)cc12 (stereo not given) [Carprofen],-0.81
19,CCC(C)n1ncn(-c2ccc(N3CCN(c4ccc(OCC5COC(Cn6cncn6)(c6ccc(Cl)cc6Cl)O5)cc4)CC3)cc2)c1=O (stereo not given) [Itraconazole],7.28
20,C=CCN1CCCC1CNC(=O)c1cc2nn[nH]c2cc1OC (stereo not given) [Alizapride HCl],0.1

row,SMILES,z-score of subpopulation abundance
1,CO/N=C(\C(=O)N[C@@H]1C(=O)N2C(C(=O)O)=C(CSc3nc(C)c(CC(=O)O)s3)CS[C@H]12)c1csc(N)n1 [Cefodizime Sodium],-1.16
2,C[C@H](NCc1ccc(OCc2cccc(F)c2)cc1)C(N)=O [Safinamide Mesylate],0.4
3,Cc1ccnc(NS(=O)(=O)c2ccc(N)cc2)n1 [Sulfamerazine],0.89
4,N=C(N)NS(=O)(=O)c1ccc(N)cc1 [Sulfaguanidine],-0.69
5,C=C[C@H]1CN2CC[C@H]1C[C@@H]2[C@@H](O)c1ccnc2ccc(OC)cc12 [Quinidine sulfate],1.39
6,O=C(Nc1ccc(Oc2ccc(Cl)cc2)c(Cl)c1)c1cc(I)cc(I)c1O [Rafoxanide],-0.3
7,COC(=O)Nc1nc2cc(C(=O)c3ccccc3)ccc2[nH]1 [Mebendazole],-0.05
8,Nc1nc(N)c2nc(-c3ccccc3)c(N)nc2n1 [Triamterene],-3.55
9,CC(=O)N1CCN(c2ccc(OCC3COC(Cn4ccnc4)(c4ccc(Cl)cc4Cl)O3)cc2)CC1 (stereo not given) [Ketoconazole],-0.27
10,Cc1onc(-c2ccccc2)c1C(=O)N[C@@H]1C(=O)N2[C@@H]1SC(C)(C)[C@@H]2C(=O)O [Oxacillin sodium monohydrate],0.2
11,CC[C@H]1OC(=O)[C@H](C)[C@@H](O[C@H]2C[C@@](C)(OC)[C@@H](O)[C@H](C)O2)[C@H](C)[C@@H](O[C@@H]2O[C@H](C)C[C@H](N(C)C)[C@H]2O)[C@](C)(O)C[C@@H](C)C(=O)[C@H](C)[C@@H](O)[C@]1(C)O [Erythromycin thiocyanate],-0.56
12,CCn1cc(C(=O)O)c(=O)c2cc(F)c(N3CCNC(C)C3)c(F)c21 (stereo not given) [Lomefloxacin HCl],1.38
13,CNS(=O)(=O)CCc1ccc2[nH]cc(C3CCN(C)CC3)c2c1 [Naratriptan HCl],-0.03
14,CO[C@@]1(NC(=O)CSC[C@@H](N)C(=O)O)C(=O)N2C(C(=O)O)=C(CSc3nnnn3C)CS[C@@H]21 [Cefminox Sodium],0.47
15,CNCCCC1c2ccccc2C=Cc2ccccc21 [Protriptyline hydrochloride],0.54
16,CC1CCc2c(N3CCC(O)CC3)c(F)cc3c(=O)c(C(=O)O)cn1c23 (stereo not given) [Nadifloxacin],-0.45
17,C[n+]1ccccc1/C=N/O [Pralidoxime chloride],-0.43
18,Oc1ccc(Cl)c2cccnc12 [Cloxiquine],17.6
19,N[C@H]1CONC1=O [L-Cycloserine],4.59
20,CCN(CC)CC#CCOC(=O)C(O)(c1ccccc1)C1CCCCC1 (stereo not given) [Oxybutynin chloride],-0.57
